Source: PubChem BioAssay (several laboratories)
GALR2 antag – GALR2 (human) receptor antagonism | inhibition, % at 4 µM | GALR2-expressing cells, antagonist mode | O43603 | hit rate 0.39% among 140,000; in the data active means inhibition above about 27%;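 further: cells stimulated with galanin 1-16 at roughly its EC80; 0% = agonist challenge control and 100% = basal control without agonist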
Target sequence (O43603 whole entry, looked up): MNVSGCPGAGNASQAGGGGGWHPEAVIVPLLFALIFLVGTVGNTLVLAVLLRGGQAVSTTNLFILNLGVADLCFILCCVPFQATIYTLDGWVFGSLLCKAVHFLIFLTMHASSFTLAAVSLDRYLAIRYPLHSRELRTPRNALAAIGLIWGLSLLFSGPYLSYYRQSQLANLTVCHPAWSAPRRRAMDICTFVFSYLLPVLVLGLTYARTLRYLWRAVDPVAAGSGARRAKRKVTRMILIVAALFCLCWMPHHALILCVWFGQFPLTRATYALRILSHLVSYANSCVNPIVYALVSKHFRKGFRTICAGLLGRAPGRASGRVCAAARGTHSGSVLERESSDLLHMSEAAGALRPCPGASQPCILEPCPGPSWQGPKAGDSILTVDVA
GALR2 ag – activates the human galanin receptor 2. hit rate 0.48% among 140,000. activation, % (no concentration beside the values). GALR2-expressing cells, agonist activation read-out. O43603. AID 803; in the data active means activation above about 5%, passing the limit was not always enough;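 further: 0% = vehicle buffer wells and 100% = reference agonist at full effect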
S1P2 antag – blocks the human S1P2 receptor | hit rate 0.21% among 97,000 | O95136 | inhibition, % at 5 µM | cell-based S1P2 antagonist assay, inhibition at 5 uM | AID 736; in the data active means inhibition above about 45%;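 further: CRE beta-lactamase reporter cells expressing human S1P2 stimulated with S1P; 0% = agonist at EC80 alone and 100% = agonist plus reference antagonist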
S1P2 agonist – S1P2 (human) receptor agonism | O95136 | S1P2-expressing cell line, agonist reporter read-out | activation, % at 4.5 µM | hit rate 0.46% among 97,000 | AID 729; in the data active means activation above about 16%;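 further: 0% = vehicle low control and 100% = maximal reference agonist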
sdo1 growth – restores growth of sdo1-depleted yeast. hit rate 0.21% among 140,000. z-score at 10 µM. AID 817. S. cerevisiae sdo1-depleted JHY4D growth rescue, OD600 30 h; hits give high values; pdr5 snq2 efflux-pump mutant strain;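 active means z-score above 3 at both the 24 hr and the 30 hr optical density reads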;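 further: z-score against mean and SD of all compound wells on the same plate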
FAK blocker – blocks human focal adhesion kinase activity. Q05397. biochemical FAK kinase activity assay. inhibition, %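 (tested at 7 µM)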. hit rate 0.84% among 97,000. AID 727; in the data active means inhibition above about 19%;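 further: 0% = DMSO and 100% = reference compound high control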
SDO1 rescue DR – confirmation of growth rescue in SDO1-depleted yeast, bone marrow failure. OD recovery (no concentration beside the values). S. cerevisiae JHY4D (SDO1-depleted) growth rescue, OD600, 30 h; hits give high values; efflux-deficient strain, SNQ2 and PDR5 mutated. hit rate 44% among 440. shares compounds with sdo1 growth;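 active means yeast growth recovered at 30 hours, either rising with dose fitted slope above 0.001 or with average optical density gain above 0.07, some results past the limit were not filed as active; inactive means growth falling with dose or no effect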;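 further: gain in OD600 from 0 h to 30 h averaged across all seven doses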
* = called active by the depositor; x = not tested or not shown; [ ] = another dose, or the depositor's remark. Shown are actives, neighbours in structure and some others; about 1.9% of the full set was active somewhere.

SMILES	GALR2 antag	GALR2 ag	S1P2 antag	S1P2 agonist	sdo1 growth	FAK blocker	SDO1 rescue DR
CC(C)C1(C(C)C)OC(=O)c2ccccc21	-7.6	-2.0	x	x	3.04*	x	0.0685
CCOC(=O)c1cc2c(C(F)(F)F)cc(-c3cccnc3)nc2o1	3.7	-3.2	13.3	-5.0	0.41	3.4	x
CCOc1ccc(-c2nc(CSCC(=O)NCCN3CCOCC3)c(C)o2)cc1	5.1	-1.6	x	x	2.39	x	0.0425
O=C(N/N=C/C1C(c2ccccc2)C1(Cl)Cl)c1cccc(Cl)c1 (stereo not given)	8.7	-1.6	x	x	0.3	x	x
COc1ccc(NC(=O)COC(=O)/C=C/C(=O)OCC(=O)Nc2ccc(OC)c(Cl)c2)cc1Cl	0.3	-0.6	x	x	1.44	x	0.0437
O=C(O)CCCn1nc(C(F)(F)F)c2c1CCCCC2	5.5	-3.4	18.0	-5.4	3.39*	-3.2	0.0614*
O=C(COC(=O)Cn1nnc2ccccc21)Nc1ccccc1Br	-4.5	-1.7	x	x	0.07	x	x
O=c1oc2ccccc2c2nccnc12	0.2	0.2	10.5	-3.6	5.43*	0.6	0.0434
COc1ccc(-c2nc3ccccn3c2NCc2ccc3c(c2)OCO3)cc1	3.2	-3.7	-13.8	-7.8	-0.55	1.0	x
CCOC(=O)c1sc2nc(CN3CCN(c4cccc(C(F)(F)F)c4)CC3)[nH]c(=O)c2c1C	-14.4	1.3	x	x	-0.11	x	x
COc1ccc(NC(=O)Cc2coc3cc(C)c(C(C)C)cc23)cc1S(=O)(=O)N1CCOCC1	-16.4	-1.2	x	x	0.4	x	x
O=C(Nc1ccc(S(=O)(=O)N2CCCCCC2)cc1)c1ccco1	4.1	-1.1	-6.2	-3.6	1.44	3.1	0.07
COc1ccc(C(=O)CSc2nnc(Cc3ccccc3)o2)cc1	8.2	-2.3	7.6	-6.1	6.99*	-2.4	0.0469
Cc1ccccc1NC(=O)CC(O)(C(F)(F)F)C(F)(F)F	2.0	-1.0	5.6	-2.8	-0.18	-1.5	x
CCC(=O)OC1=C2C(=Nc3c(c(=O)n(C)c(=O)n3C)C2c2ccccc2)c2ccccc21 (stereo not given)	4.2	-2.1	-6.0	-4.1	x	-1.9	x
CCC1=Nc2cc(C(=O)NCCCOC)ccc2Sc2ccccc21	5.0	-2.0	-2.3	-1.4	-0.11	-1.3	x
CC(=O)N/C(=C\c1ccc(F)cc1)C(=O)OC(C)C	-0.2	0.4	x	x	3.35*	x	0.098*
Nc1nc(-c2ccco2)c(-c2ccco2)s1	-7.8	-1.3	-10.1	-1.3	13.2*	7.9	0.0706*
CCCCn1c(=O)[nH]c2ccccc21	3.5	-3.9	-12.6	-6.3	-0.14	4.1	x
Cc1nc2ccc(-c3nc4ccccc4o3)cc2[nH]1	-5.3	-0.5	25.6	-8.4	-0.36	7.7	x
CCOC(=O)CSc1nc(C)c2ccccc2n1	4.9	-1.4	-10.3	-7.2	0.04	1.4	x
O=C(CSc1ncn[nH]1)Nc1nc(-c2ccccc2)ns1	-2.2	-1.9	-35.1	-0.7	1.45	-1.1	0.0595
Cc1ccc(C)c(OCCCC(=O)Nc2nccs2)c1	-10.2	0.5	-12.3	-2.2	9.99*	0.9	0.087*
CC(C(=O)Nc1cccnc1)N1C(=O)c2ccccc2C1=O (stereo not given)	-1.2	-1.5	10.0	-6.9	4.06*	-1.2	0.0876*
CC1(C)C(=O)OC(c2ccccc2)C2(CCCC2)C1=O (stereo not given)	2.1	-0.5	-27.7	1.8	3.24*	-1.4	0.061
SMILES	GALR2 antag	GALR2 ag	S1P2 antag	S1P2 agonist	sdo1 growth	FAK blocker	SDO1 rescue DR
COc1ccc(-n2nnnc2S(=O)(=O)Cc2ccc(C(=O)O)cc2)cc1	11.2	-1.0	0.5	-1.3	0.66	-1.1	x
COc1ccc(OC)c(NC(=O)CN(c2ccc(C(C)C)cc2)S(=O)(=O)c2c(C)noc2C)c1	-8.2	-1.5	4.8	-8.3	-1.32	8.2	x
Cc1cc(C)nc(SCC(=O)Nc2ncc(Cc3cccc(Cl)c3)s2)n1	13.2	1.4	x	x	1.25	x	0.0906*
Cc1nc(CS(=O)(=O)c2ccccc2)cc(N2CCOCC2)n1	3.5	-1.9	7.0	-3.7	12*	1.7	0.0688*
CN(C)c1ccc(/C=[N+](\[O-])C2N(c3ccccc3)C(=S)SC2(C)C)cc1 (stereo not given)	1.6	-2.2	x	x	7.89*	x	0.0341
CC(C)Cn1c(/C=N/Nc2nc3ccccc3[nH]2)nc2ccccc21	8.6	-0.2	x	x	-2.26	x	x
CC(C)COC(=O)c1cc(-c2ccc(/C=N/n3cnnc3)o2)ccc1Cl	-14.3	-1.1	-11.2	-3.0	4.03*	-2.5	0.124*
C=CCOc1ccc(C(=O)CC)cc1OC	-6.0	-0.7	x	x	0.18	x	x
O=C(CSc1nnc(SCC(=O)c2ccco2)s1)c1ccco1	-1.6	-0.8	18.1	-3.2	2.55	4.3	0.0623
Cc1ccccc1N(CC(=O)N/N=C/c1cc(Br)c(C)o1)S(C)(=O)=O	4.3	-2.3	x	x	1.54	x	x
COc1ccc(N2CC(C(=O)NCCCN3CCOCC3)CC2=O)cc1 (stereo not given)	4.1	-1.7	-14.4	-7.1	1.79	1.9	0.0836*
N#CNC(=Nc1cccc(F)c1)SCc1cccc(F)c1	-13.3	-1.4	x	x	-1.04	x	x
Cc1cc(C(=O)Nc2sc3c(c2C#N)CCC(C)C3)cs1 (stereo not given)	-11.0	-0.1	18.5	-3.0	2.25	-1.3	0.0555
COC(=O)Cc1c(C)c2ccc(OC(=O)c3ccco3)cc2oc1=O	-1.6	2.9	2.1	1.6	-0.61	1.0	x
Cc1cnc(NC(=O)c2sc3ccccc3c2Cl)s1	0.5	-2.3	x	x	-0.23	x	x
O=C(CCCn1c(=O)[nH]c2cc(Cl)ccc2c1=O)NCCC1=CCCCC1	-4.2	0.7	13.0	-2.0	6.74*	-2.7	0.0914*
Oc1ccc(/C=N/NC(=S)NCc2ccco2)cc1	5.6	-2.3	-18.7	-10.1	-0.72	-2.7	x
Clc1ccc(-c2csc(N3CCSCC3)n2)cc1	5.0	0.6	x	x	-0.06	x	x
CSc1nc(NCc2ccco2)c2c3c(sc2n1)CN(C)CC3	-5.8	-1.2	-11.1	-3.2	-1.14[5.6 µM]	8.7	x
Cc1cccc(NC(=O)COC(=O)CNC(=O)C2CCCCC2)c1	-12.2	-3.3	0.7	-2.8	5.72*	-1.6	0.0673
CC(=O)Nc1ccc(SCC(=O)N(CCC#N)c2cc(C)cc(C)c2)cc1	-0.1	-1.6	-12.3	-3.7	3.9*	0.4	0.084*
CCCCCC(C)NC(=O)c1ccoc1C (stereo not given)	6.7	-1.8	5.7	2.3	-0.8	-1.9	x
Cc1ccc(C(=O)COC(=O)CCC(=O)NC2CCCCC2)cc1C	-2.0	-0.8	11.5	-1.3	8.25*	1.9	0.0568
CNC(=O)c1cc2cc(OC)ccc2oc1=N	12.5	-0.2	x	x	12.2*	x	0.102*
CCOC(=O)c1nnn(-c2nonc2N)c1CN1CCc2ccccc2C1	11.7	-4.4	-17.5	-1.1	11.2*	-2.6	0.106*
